Test results reported in PubChem BioAssay (NCI).
This is part of a sample that, as a whole, favours compounds with a hit. Of some 83,000 tested, about 20% had one in any assay.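 Each cell line was grown in a 96-well plate and treated with one concentration of compound for 48 hours. Values below 10 were considered active.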 Calls of active or inactive are those of the source.

Experiments:
Experiment in all cases: NCI-60 one-dose screen, 48 h (100 = growth as untreated, 0 = no growth, -100 = all killed)
Settings in all cases: 10 µM unless noted
SR leukemia = system: SR leukemia
RPMI-8226 leukemia = system: RPMI-8226 leukemia
OVCAR-8 ovarian = system: OVCAR-8 ovarian
OVCAR-5 ovarian = system: OVCAR-5 ovarian
OVCAR-4 ovarian = system: OVCAR-4 ovarian
SK-OV-3 ovarian = system: SK-OV-3 ovarian
IGROV1 ovarian = system: IGROV1 ovarian
OVCAR-3 ovarian = system: OVCAR-3 ovarian
HS 578T breast = system: HS 578T breast
NCI/ADR-RES ovarian = system: NCI/ADR-RES ovarian
T-47D breast = system: T-47D breast
BT-549 breast = system: BT-549 breast
MDA-MB-435 melanoma = system: MDA-MB-435 melanoma
SW-620 colon = system: SW-620 colon
MCF7 breast = system: MCF7 breast
HCT-116 colon = system: HCT-116 colon
HCC-2998 colon = system: HCC-2998 colon
KM12 colon = system: KM12 colon

Measured: growth

CNc1cc2nc3cc(NC)c(C)cc3cc2cc1C
inactive: OVCAR-5 ovarian 24.5% | OVCAR-4 ovarian 10.8% | SK-OV-3 ovarian 12.7% | IGROV1 ovarian 21.1% | HS 578T breast 13.1% | NCI/ADR-RES ovarian 40.7% | BT-549 breast 20.6% | MDA-MB-435 melanoma 41.7% | HCC-2998 colon 18.7%
active: SR leukemia -27.6% | RPMI-8226 leukemia 3.16% | OVCAR-8 ovarian 2.25% | OVCAR-3 ovarian 3.6% | T-47D breast 7.86% | SW-620 colon 8.75% | MCF7 breast 3.03% | HCT-116 colon 5.54% | KM12 colon -40.7%

Clc1cccc(Nc2nc(Nc3cnc4ccccc4c3)c3[nH]cnc3n2)c1
inactive: SR leukemia 80.8% | RPMI-8226 leukemia 78.3% | OVCAR-8 ovarian 75.6% | OVCAR-5 ovarian 89.3% | OVCAR-4 ovarian 93.9% | SK-OV-3 ovarian 71.2% | IGROV1 ovarian 62.3% | OVCAR-3 ovarian 73.6% | HS 578T breast 65.6% | NCI/ADR-RES ovarian 87.2% | T-47D breast 53.7% | BT-549 breast 73.7% | MDA-MB-435 melanoma 84.4% | SW-620 colon 98.1% | MCF7 breast 64.9% | HCT-116 colon 76.4% | HCC-2998 colon 100% | KM12 colon 92.8%

CC#CC#Cc1cccc(=O)o1
inactive: RPMI-8226 leukemia 45.6% | OVCAR-8 ovarian 65.8% | OVCAR-5 ovarian 101% | OVCAR-4 ovarian 91.6% | SK-OV-3 ovarian 104% | IGROV1 ovarian 65.1% | HS 578T breast 70.9% | NCI/ADR-RES ovarian 90.1% | T-47D breast 59.9% | BT-549 breast 38.1% | MDA-MB-435 melanoma 15.2% | SW-620 colon 27.3% | MCF7 breast 29% | HCT-116 colon 30.9% | HCC-2998 colon 95.8% | KM12 colon 58.8%
active: SR leukemia -9.17% | OVCAR-3 ovarian 7.67%

O=C(Nc1ccc(Oc2ccc(F)cc2)c(Cl)c1)c1cccnc1
inactive: SR leukemia 75.1% | RPMI-8226 leukemia 87.3% | OVCAR-8 ovarian 98.6% | OVCAR-5 ovarian 99.9% | OVCAR-4 ovarian 85.2% | SK-OV-3 ovarian 110% | IGROV1 ovarian 95.4% | OVCAR-3 ovarian 85.8% | HS 578T breast 91.5% | NCI/ADR-RES ovarian 85.1% | T-47D breast 70.6% | BT-549 breast 92.5% | MDA-MB-435 melanoma 41.5% | SW-620 colon 92.7% | MCF7 breast 76.7% | HCT-116 colon 88.2% | HCC-2998 colon 91.2% | KM12 colon 76.4%

NC(=S)N/N=C/c1ccc(OCc2ccccc2)cc1
active: RPMI-8226 leukemia 1.94%
inactive: SR leukemia 62.8% | OVCAR-8 ovarian 78.2% | OVCAR-5 ovarian 89.7% | OVCAR-4 ovarian 44.8% | SK-OV-3 ovarian 80% | IGROV1 ovarian 52.8% | OVCAR-3 ovarian 62.1% | HS 578T breast 81.2% | NCI/ADR-RES ovarian 83.7% | T-47D breast 20.8% | BT-549 breast 58.4% | MDA-MB-435 melanoma 74% | SW-620 colon 66.2% | MCF7 breast 52.1% | HCT-116 colon 52.5% | HCC-2998 colon 79.2% | KM12 colon 84.6%

CCCC(=O)Oc1ccc(/C(=C(/CC)Cc2ccccc2)c2ccc(OCCN3CCCC3)cc2)cc1
active: SR leukemia 1.36%
inactive: RPMI-8226 leukemia 33.3% | OVCAR-8 ovarian 96.4% | OVCAR-5 ovarian 84.2% | OVCAR-4 ovarian 68.4% | SK-OV-3 ovarian 97% | IGROV1 ovarian 74% | OVCAR-3 ovarian 74.1% | HS 578T breast 82.7% | NCI/ADR-RES ovarian 69.9% | T-47D breast 48.9% | BT-549 breast 85.3% | MDA-MB-435 melanoma 57.1% | SW-620 colon 80.5% | MCF7 breast 24.9% | HCT-116 colon 68.7% | HCC-2998 colon 42.6% | KM12 colon 70.8%

COC(=O)[C@@H]1CC[C@]2(C)[C@H](CC[C@@H]3O[C@@]32C)[C@@]1(C)CC(=O)c1ccoc1
inactive: SR leukemia 86.6% | RPMI-8226 leukemia 91.2% | OVCAR-8 ovarian 102% | OVCAR-5 ovarian 109% | OVCAR-4 ovarian 127% | SK-OV-3 ovarian 103% | IGROV1 ovarian 105% | OVCAR-3 ovarian 105% | HS 578T breast 88.2% | NCI/ADR-RES ovarian 103% | T-47D breast 105% | BT-549 breast 105% | MDA-MB-435 melanoma 104% | SW-620 colon 88.3% | MCF7 breast 93% | HCT-116 colon 98.4% | HCC-2998 colon 93.1% | KM12 colon 108%

Cc1cc(Nc2nc(N3CCNCC3)nc3ccccc23)n[nH]1
inactive: SR leukemia 92.6% | RPMI-8226 leukemia 117% | OVCAR-8 ovarian 115% | OVCAR-5 ovarian 89.6% | OVCAR-4 ovarian 96.2% | SK-OV-3 ovarian 27% | IGROV1 ovarian 85.1% | OVCAR-3 ovarian 100% | HS 578T breast 65.2% | NCI/ADR-RES ovarian 107% | T-47D breast 93% | BT-549 breast 88.6% | MDA-MB-435 melanoma 73% | SW-620 colon 103% | MCF7 breast 87% | HCT-116 colon 80% | HCC-2998 colon 92.4% | KM12 colon 26.7%

O=[N+]([O-])c1cccc(-c2nc3sccn3c2-c2ccnc(NCCCNS(=O)(=O)c3ccc(F)cc3)n2)c1
active: SR leukemia 9.01% | RPMI-8226 leukemia -29.7% | OVCAR-8 ovarian 3.44% | OVCAR-4 ovarian -5.32% | IGROV1 ovarian 5.03% | OVCAR-3 ovarian 4.12% | NCI/ADR-RES ovarian -15.5% | T-47D breast -12.1% | BT-549 breast -12.1% | MDA-MB-435 melanoma 1.66% | MCF7 breast -8.37% | HCT-116 colon 4.43% | KM12 colon 0.995%
inactive: OVCAR-5 ovarian 59.1% | SK-OV-3 ovarian 37.1% | HS 578T breast 22.2% | SW-620 colon 18.3% | HCC-2998 colon 58.3%

CCOC(=O)c1cnc2ccc(OC)cc2c1Nc1cccc(S(=O)(=O)NC)c1
inactive: SR leukemia 95.6% | RPMI-8226 leukemia 51.6% | OVCAR-8 ovarian 100% | OVCAR-5 ovarian 102% | OVCAR-4 ovarian 104% | SK-OV-3 ovarian 113% | IGROV1 ovarian 113% | OVCAR-3 ovarian 103% | HS 578T breast 52.3% | NCI/ADR-RES ovarian 90% | T-47D breast 98% | BT-549 breast 80.1% | MDA-MB-435 melanoma 103% | SW-620 colon 113% | MCF7 breast 80.9% | HCT-116 colon 96.7% | HCC-2998 colon 101% | KM12 colon 96.1%

O=C(COc1cccc(/C=C2/Oc3ccccc3C2=O)c1)Nc1nccs1
inactive: OVCAR-8 ovarian 61.8% | OVCAR-5 ovarian 86.6% | OVCAR-4 ovarian 87.5% | SK-OV-3 ovarian 266% | OVCAR-3 ovarian 220% | HS 578T breast 88.6% | NCI/ADR-RES ovarian 83.3% | T-47D breast 166% | BT-549 breast 87.9% | MDA-MB-435 melanoma 103% | SW-620 colon 97.2% | MCF7 breast 54.4% | HCT-116 colon 73.9% | HCC-2998 colon 105%
active: SR leukemia -53.8% | RPMI-8226 leukemia -53.2% | IGROV1 ovarian -35% | KM12 colon 4.37%

O=C1C[C@H](Sc2nc(-c3ccc(F)cc3)cc(C(F)(F)F)n2)[C@H]2CO[C@@H]1O2
inactive: SR leukemia 17.9% | RPMI-8226 leukemia 96.9% | OVCAR-8 ovarian 97.4% | OVCAR-5 ovarian 105% | OVCAR-4 ovarian 108% | SK-OV-3 ovarian 108% | IGROV1 ovarian 115% | OVCAR-3 ovarian 91.6% | HS 578T breast 109% | NCI/ADR-RES ovarian 106% | T-47D breast 62.3% | BT-549 breast 111% | MDA-MB-435 melanoma 102% | SW-620 colon 67.5% | MCF7 breast 46.4% | HCT-116 colon 75.6% | HCC-2998 colon 105% | KM12 colon 101%

CCC(=O)Oc1ccc(/C(=C(\C)c2ccccc2)c2ccc(OCCN(CC)CC)cc2)cc1
inactive: SR leukemia 43.9% | RPMI-8226 leukemia 68.2% | OVCAR-8 ovarian 87.9% | OVCAR-5 ovarian 91.7% | OVCAR-4 ovarian 87.5% | SK-OV-3 ovarian 91.4% | IGROV1 ovarian 92.7% | OVCAR-3 ovarian 97.8% | HS 578T breast 51.9% | NCI/ADR-RES ovarian 93% | T-47D breast 43.8% | BT-549 breast 86.3% | MDA-MB-435 melanoma 76.1% | SW-620 colon 79.4% | MCF7 breast 37.9% | HCT-116 colon 62.1% | HCC-2998 colon 103% | KM12 colon 80.3%

CC(=O)Nc1ccc2c(c1)c(NC(C)=O)nn2C(=O)Nc1ccc(Cc2ccccc2)cc1
inactive: SR leukemia 98.7% | RPMI-8226 leukemia 88.8% | OVCAR-8 ovarian 71.8% | OVCAR-5 ovarian 67.1% | OVCAR-4 ovarian 89.4% | SK-OV-3 ovarian 67.3% | IGROV1 ovarian 83.2% | OVCAR-3 ovarian 84.4% | HS 578T breast 56.9% | NCI/ADR-RES ovarian 89.4% | T-47D breast 82.5% | BT-549 breast 43% | MDA-MB-435 melanoma 82.2% | SW-620 colon 102% | MCF7 breast 89.6% | HCT-116 colon 61% | HCC-2998 colon 78.8% | KM12 colon 85.9%

O=C1C2CC=CCC2C(=O)N1CNc1ccc(Cl)cc1 (stereo unspecified)
inactive: SR leukemia 126% | RPMI-8226 leukemia 116% | OVCAR-8 ovarian 110% | OVCAR-5 ovarian 87.6% | OVCAR-4 ovarian 112% | SK-OV-3 ovarian 101% | IGROV1 ovarian 74.6% | OVCAR-3 ovarian 107% | HS 578T breast 79.3% | NCI/ADR-RES ovarian 95.2% | T-47D breast 86.2% | BT-549 breast 84.1% | MDA-MB-435 melanoma 108% | SW-620 colon 94% | MCF7 breast 102% | HCT-116 colon 90.1% | HCC-2998 colon 98.8% | KM12 colon 104%

Cc1noc(C)c1-c1cc(O)cc(C(O)c2ccccc2)c1 (stereo unspecified)
inactive: SR leukemia 27.1% | RPMI-8226 leukemia 14.9% | OVCAR-8 ovarian 38.6% | OVCAR-5 ovarian 73.3% | OVCAR-4 ovarian 32.5% | SK-OV-3 ovarian 43.7% | IGROV1 ovarian 46% | OVCAR-3 ovarian 46.7% | HS 578T breast 33.7% | NCI/ADR-RES ovarian 59.2% | T-47D breast 47.1% | BT-549 breast 64.7% | MDA-MB-435 melanoma 43.9% | SW-620 colon 72.1% | MCF7 breast 20.9% | HCT-116 colon 58.1% | HCC-2998 colon 62.2% | KM12 colon 53.1%

Cc1cc(Nc2nc(N3CCN(C)CC3)nc3ccccc23)n[nH]1
inactive: SR leukemia 20.7% | RPMI-8226 leukemia 87.2% | OVCAR-8 ovarian 99.6% | OVCAR-5 ovarian 86.7% | OVCAR-4 ovarian 54.5% | SK-OV-3 ovarian 25.5% | IGROV1 ovarian 35.6% | OVCAR-3 ovarian 75.8% | HS 578T breast 50.8% | NCI/ADR-RES ovarian 122% | T-47D breast 71.2% | BT-549 breast 76.2% | MDA-MB-435 melanoma 52.2% | SW-620 colon 69.2% | MCF7 breast 46.2% | HCT-116 colon 50.3% | HCC-2998 colon 87.6% | KM12 colon 19%
